Only some compounds are listed: those with a hit (about 3.6% of all), similar ones and a draw of the others.
IL1B cytotox – HUVEC cytotoxicity counter-screen, IL-1B stimulated; HUVEC cell count loss, Hoechst imaging; cell count reduction, % at 2 µM; 94,000 compounds, 0.41% hits; AID 845;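 active = cell count reduction more than 3 SD above the screen-wide mean, cut at about 70% in these data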;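 note: normalized per plate to untreated control cells as the no-loss baseline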
IL1B NFkB pot – enhances IL-1B driven NFkB nuclear translocation; HUVEC IL-1B NFkB p65 nuclear translocation imaging; activation, % at 2 µM; 94,000 compounds, 0.3% hits;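 active = activation above 40%, about the mean plus 3 SD, also judged a hit on visual image review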;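 note: percent activation is computed from the nuclear over cytoplasmic p65 intensity ratio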
ERb coact inh – blocks coactivator binding to human estrogen receptor beta | Q92731 | TR-FRET ER-beta LBD / SRC1-Cy5 peptide binding; receptor agonist-loaded with 1 µM estradiol | inhibition, % at 25.6 µM | 86,000 compounds, 1.3% hits | AID 633;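 active = compounds whose percent inhibition of the receptor-coactivator binding signal exceeds about 50% in the single-dose screen, limit read from the data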;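 note: 0% = receptor plus peptide wells without compound and 100% = peptide-only wells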
ERa SRC1 pot – enhances coactivator binding to human estrogen receptor alpha | P03372 | 86,000 compounds, 1.3% hits | AID 639 | TR-FRET ERalpha-LBD/SRC-Cy5 coactivator binding, 2 h; 100 = basal binding, no effect | coactivator binding (% of control), % at 25.6 µM; in the data active = activity above about 200%;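 note: binding measured in presence of low estradiol as agonist stimulus; 0% = peptide alone without receptor and 100% = receptor with peptide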
Target sequence (P03372 whole entry, looked up, the tested form may be a part): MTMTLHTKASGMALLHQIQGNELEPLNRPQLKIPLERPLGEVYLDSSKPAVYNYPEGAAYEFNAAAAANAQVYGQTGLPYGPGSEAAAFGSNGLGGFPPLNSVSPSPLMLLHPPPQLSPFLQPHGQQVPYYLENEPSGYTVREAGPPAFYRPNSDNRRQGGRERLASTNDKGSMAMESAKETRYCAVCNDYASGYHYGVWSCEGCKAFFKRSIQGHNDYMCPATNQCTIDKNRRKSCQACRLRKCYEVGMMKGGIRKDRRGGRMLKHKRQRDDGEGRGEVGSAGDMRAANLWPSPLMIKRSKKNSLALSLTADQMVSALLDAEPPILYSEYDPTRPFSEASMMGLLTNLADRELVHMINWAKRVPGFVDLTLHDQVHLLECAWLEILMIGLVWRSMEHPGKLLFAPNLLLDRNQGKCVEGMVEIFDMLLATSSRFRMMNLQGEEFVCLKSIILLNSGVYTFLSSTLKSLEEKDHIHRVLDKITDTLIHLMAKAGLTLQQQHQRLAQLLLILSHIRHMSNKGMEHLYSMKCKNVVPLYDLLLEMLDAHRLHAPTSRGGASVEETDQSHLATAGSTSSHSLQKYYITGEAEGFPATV
NFkB transloc inh – blocks IL-1B driven NFkB nuclear translocation in HUVEC cells; HUVEC IL-1B NFkB p65 nuclear translocation imaging; inhibition, % at 2 µM; 94,000 compounds, 0.43% hits;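 active = inhibition above about 30% together with a positive call from visual inspection of the well image, limit read from the data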;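 note: nuclear over cytoplasmic p65 intensity ratio measured by imaging; 0% = IL-1B stimulated DMSO wells and 100% = unstimulated DMSO wells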
ERa coact inh – blocks coactivator binding to human estrogen receptor alpha. 86,000 compounds, 1.7% hits. inhibition, % at 25.6 µM. P03372. TR-FRET ER-alpha LBD / SRC-1 peptide, estradiol-bound. AID 629; in the data active = inhibition above about 50%;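 note: 0% = receptor plus peptide control and 100% = peptide only without receptor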
Numbers without * were called inactive; ? = inconclusive; . = not tested or not shown; [ ] = another dose, or the depositor's remark.

SMILES	IL1B cytotox	IL1B NFkB pot	ERb coact inh	ERa SRC1 pot	NFkB transloc inh	ERa coact inh
Fc1ccc(C2C3=C(Nc4ncnn42)c2ccccc2OC3c2ccncc2)cc1 (stereo unspecified)	-31	5	-3	84	-6	0
CN(C)c1ccc(-c2nn3c(C4CCCCC4)nnc3s2)cc1	-16	20	6	108	-20	4
Cn1c(=O)[nH]c(=O)c2c1nc(CN1CCN(c3ccc(F)cc3)CC1)n2CCc1ccccc1	7	0	-6	399*[fluorescence artefact?]	0	-21
O=C(CCc1ccccc1)Nc1ccc(N2CCOCC2)cc1	.	.	59*	111	.	4
Cc1ccc(C2CC(C(F)(F)F)n3nc(C(=O)NCC4CCCO4)cc3N2)cc1 (stereo unspecified)	24	-7	-2	131	7	-13
COc1cc(/C=N/NC(=O)CSCc2ccc([N+](=O)[O-])cc2)cc(OC)c1OC	89*	10	.	.	-10	.
CN(C(=O)c1cccc(Nc2ccc(-c3ccc4c(c3)OCCO4)nn2)c1)C1CCCCC1	-17	0	-6	144	0	-2
CCCOc1ccc(S(=O)(=O)NCc2ccc(OC)cc2)cc1	5	-3	2	121	3	4
N#Cc1ccsc1NC(=O)COc1ccc(-c2nnco2)cc1	.	.	44	31	.	80*[fluorescence artefact?]
COc1cc(C(Nc2ccccn2)c2ccc3ccc(C)nc3c2O)cc(OC)c1O (stereo unspecified)	6	-5	65*	179	5	64*[fluorescence artefact?]
CC12CCC(=O)N1C(C(=O)Nc1cccc3ccccc13)CS2 (stereo unspecified)	.	.	2	123	.	-5
FC(F)(F)c1ccc(CN2CCCCCC2)cc1	-8	-4	-4	121	4	18
COc1ccccc1OCC(=O)c1[nH]c(C)c(C(C)=O)c1C	1	-2	74*[fluorescence artefact?]	42	2	69*[fluorescence artefact?]
CCOC(=O)C1=C(C)N=C2SC(C)C(=O)N2C1/C=C/c1ccccc1OC (stereo unspecified)	-1	2	.	.	-2	.
CCn1nc(C)c(NC(=O)/C=C/c2ccc(OC)c(COc3ccc(Cl)cc3Br)c2)c1C	-2	15	52*[fluorescence artefact?]	311*[fluorescence artefact?]	-15	95*[fluorescence artefact?]
COc1ccc(C(C)C)cc1S(=O)(=O)Nc1ccc(Cl)cn1	-18	-8	74*[fluorescence artefact?]	134	8	-2
NC(=O)C1CCN(c2nc(-c3ccccc3)nc3c2oc2ccccc23)CC1	-28	6	37	344*[fluorescence artefact?]	-6	22
Cn1c(=O)cc(SCC(=O)Nc2cccnc2)c2ccccc21	-29	?	-10	264*[fluorescence artefact?]	-60	5
CCOC(=O)c1c(NC(=O)C(C)N2CCN(C(=O)c3ccco3)CC2)sc2c1CCCC2 (stereo unspecified)	-3	6	.	.	-6	.
CCCS(=O)(=O)N1CCCC(C(=O)N2CCN(C(=O)OCC)CC2)C1 (stereo unspecified)	-50	10	5	121	-10	0
Oc1ccccc1-c1nc(N2CCCC2)c2ccccc2n1	7	-5	56*[fluorescence artefact?]	217*[fluorescence artefact?]	5	56*[fluorescence artefact?]
CN(C)c1ccc(NC(=O)CN2CCC(N3CCCCC3)CC2)cc1	-9	19	.	.	-19	.
CCCSC1=N/C(=C\C=C\c2ccco2)C(=O)S1	-8	-1	63*	62	1	75*[fluorescence artefact?]
COc1cccc(OC)c1C(=O)N1CCN(S(=O)(=O)c2ccc(C)cc2)CC1	9	-32	-2	97	32*	0
Cc1[nH]c2ccccc2c1Cc1n[nH]c(=S)o1	13	46*	-4	95	-46	9
SMILES	IL1B cytotox	IL1B NFkB pot	ERb coact inh	ERa SRC1 pot	NFkB transloc inh	ERa coact inh
N=c1c(C(=O)NCc2ccccc2)cc2c(=O)n3ccccc3nc2n1Cc1ccco1	16	-4	47	68	4	71*[fluorescence artefact?]
Cc1ccc(S(=O)(=O)NCCSc2nnnn2C)cc1	.	.	75*[fluorescence artefact?]	112	.	-1
O=C1CC(c2ccc(S(=O)(=O)NCCOc3ccccc3)cc2)CN1 (stereo unspecified)	-155	-4	57*	124	4	3
O=C(c1cc2nc(-c3ccco3)cc(C(F)(F)F)n2n1)N1CCCc2ccccc21	.	.	15	101	.	14
COc1cc(C(=O)NCCOc2cccc(C)c2)c(Br)c(OC)c1OC	-11	6	.	.	-6	.
CN=c1scc(C)n1/N=C/c1ccc(O)c(O)c1O	-23	-6	100*[fluorescence artefact?]	17	6	97*[fluorescence artefact?]
Fc1ccccc1-c1nc(N2CCCCC2)c2ccccc2n1	.	.	-8	78	.	-6
NC(=O)C1CCN(c2nc(-c3ccccc3)nc3ccccc23)CC1	-11	4	2	123	-4	-1
N#Cc1cc2c(=O)n3ccccc3nc2n(CCCn2ccnc2)c1=N	-16	-10	56*	61	10	35
Cc1cc(Oc2ccc(C#N)cc2)nc(N2CCOCC2)n1	-16	-37	-13	107	37*	-9
Cc1ccc(Cn2c(SCC(=O)Nc3cccc(C)n3)nc3c2c(=O)n(C)c(=O)n3C)cc1	.	.	8	165	.	4
Cn1c(SCC(=O)NC(=O)NCc2ccco2)nnc1C(F)(F)F	-93	3	7	96	-3	14
CCCc1cc(=O)n2c([nH]c3ccccc32)c1C#N	-17	-36	-10	91	36*	1
CN(CCc1ccccn1)C(=O)CN(C)S(=O)(=O)c1ccc2c(c1)c(=O)n(C)c(=O)n2C	3	41*	.	.	-41	.
CCOc1cccc(C2C(C(=O)c3ccc(C)o3)=C(O)C(=O)N2Cc2ccncc2)c1 (stereo unspecified)	-8	-31	-7	120	30*	5
CC(=Nc1cccc(O)c1)c1sc2ccccc2c1O	-41	-53	0	86	53*	-21
CCN1CCN(Cc2ccccc2NC(=O)Nc2ccc(C)cc2)CC1	10	-4	-4	113	4	-6
Cn1c(SCC(=O)Nc2ccccc2)nnc1-c1ccc(NC(=O)CCc2ccccc2)cc1	26	11	76*[fluorescence artefact?]	99	-11	-1
Nc1nnc(SCc2ccccc2F)n1-c1ccccc1	6	-14	-3	124	14	-18
COc1ccc(C(=O)CSc2nnc(-c3ccccn3)n2Cc2ccco2)cc1	21	4	14	271*[fluorescence artefact?]	-4	14
COCCCNC(=O)Cn1nnc(-c2ccc(NC(=O)c3ccc(F)cc3)cc2)n1	.	.	46	258*[fluorescence artefact?]	.	48
CC1=NN(c2cccc(C(=O)O)c2)C(=O)/C1=C\C=C\c1ccco1	-13	9	89*[fluorescence artefact?]	15	-9	83*[fluorescence artefact?]
Cc1ccc(C)c(NC(=O)CS(=O)(=O)c2cn(C)c3ccccc23)c1	-7	-6	-1	105	6	-4
Cc1ccc(-c2noc(CCC(=O)NCCN3CCc4ccccc4C3)n2)cc1	14	2	.	.	-2	.
Cn1c(O)c(C(C#N)=C2N=c3ccccc3=N2)c2ccccc21	3	0	48	68	0	80*[fluorescence artefact?]
CCS(=O)(=O)N1CCC(C(=O)NCCCN2CCCCCC2)CC1	4	-11	0	920*[fluorescence artefact?]	12	-3
CCOC(=O)c1[nH]c(COC(=O)CCOc2ccccc2OC)c(C(=O)OCC)c1C	12	9	.	.	-9	.
CCCc1[nH]nc2c1C(c1ccc(O)cc1OCC)C(C#N)=C(N)O2 (stereo unspecified)	15	5	.	.	-5	.
Cc1ccc(-c2nnc3n2N=C(c2ccc(Br)cc2)CS3)cc1	-8	-11	30	95	11	66*
